Values joined by “and” are separate entries in the source; they are usually repeats but may differ in a detail not shown here. Equal entries are not always repeated. Results filed as inconclusive are left out. Unmarked numbers belong to inactive results. Active and inactive are the calls of the source. Unless noted, the call rests on the fitted dose curve; in most records, active means well fitted curve in the direction sought with a large enough effect in the repeat runs; inconclusive means weak or mixed curves; inactive means no such curve, though single readings can be large; an effect the other way counts as inactive or inconclusive.

The nature of assay [1]: qHTS assay to identify small molecule antagonists of the estrogen related receptor (ERR) signaling pathway from Tox21 library - cell viability counter screen (AID 1224834). Further: nearly all actives have a fitted effect of over 30% in size. The method in brief:
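ERR cells, 2,000/well; 6 h settle at 37 C/5% CO2; pin-tool compound transfer in DMSO; 17.5 h at 37 C; CellTiter-Fluor, 30 min; fluorescence intensity.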
For orientation: qHTS replaces the single test concentration by a dilution series.

The target of assay [2] is Luciferin 4-monooxygenase (Photinus pyralis) (UniProt P08659). Put plainly: qHTS assay to identify small molecule inhibitors of firefly luciferase (AID 1224835). Further: nearly all actives have a fitted effect of over 25% in size. Further: potency means the concentration at half of the fitted maximal effect. On activity change, negative = inhibition: series mostly up to about 120 µM. The method, boiled down: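 Quantitative HTS format; KM concentrations of both substrates. Purified P. pyralis FLuc activity quantified from luminescence images.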
Assay [3] in a line: qHTS assay to identify small molecule agonists of the constitutive androstane receptor (CAR) signaling pathway - cell viability counter screen (AID 1224836). Further: series mostly up to about 92 µM; nearly all actives have a fitted effect of over 45% in size. The method in brief: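 Fluorescence from CellTiter-Fluor indicates live cells after 23 h exposure. The human hepatoma line expresses hCAR and a CYP2B6-2.2kb reporter. Incubation medium contains 0.75 uM PK11195 (final).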

The nature of assay [4]: qHTS assay to identify small molecule antagonists of the constitutive androstane receptor (CAR) signaling pathway - cell viability counter screen (AID 1224837). Further: series mostly up to about 92 µM; nearly all actives have a fitted effect of over 45% in size. The method in brief:
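Viability was measured with CellTiter-Fluor in a HepG2 line carrying stably transfected hCAR and a CYP2B6-2.2kb construct. Cells were exposed for 23 hr at 37 C to 15 compound concentrations with 50 nM CITCO as agonist.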

Assay [5] is described as follows: qHTS assay to identify small molecule antagonists of the estrogen related receptor signaling pathway with the pleiotropic PPARgamma coactivator (PGC) from Tox21 10K library - cell viability counter screen (AID 1224840; active means well fitted cell-killing curve with a large enough effect in the repeat runs, not every such curve was filed as active; further: nearly all actives have a fitted effect of over 40% in size). The method in brief:
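Multiplexed viability counter screen in the PGC/ERR cell line: cells treated with DMSO-dissolved compounds for 17.5 hours at 37 C, then viability measured as CellTiter-Fluor fluorescence.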

Assay [6] can be described thus: qHTS assay to identify small molecule antagonists of the estrogen related receptor signaling pathway with the pleiotropic PPARgamma coactivator (PGC) from Tox21 10K library (AID 1224841; call rule not given here; further: series mostly up to about 92 µM; actives are mostly falling curves and most rising ones were filed inactive; nearly all actives have a fitted effect of over 50% in size). The method, boiled down:
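Steps: plate 2,000 PGC/ERR cells per well; incubate 6 h at 37 C with 5% CO2; transfer compounds from DMSO stocks by pin tool; incubate 18 h at 37 C; add One-Glo; measure luminescence 30 min later.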

Assay [7] is described as follows: qHTS assay to identify small molecule agonists of the estrogen related receptor signaling pathway with the pleiotropic PPARgamma coactivator (PGC) from Tox21 10K library (AID 1224842). Further: nearly all actives have a fitted effect of over 15% in size. The method in brief:
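PGC/ERR reporter cells (NTP line) were seeded 2,000 per well, rested 6 h at 37 C/5% CO2, then pin-dosed with compounds in DMSO for 18 h at 37 C; luciferase read by One-Glo luminescence after 30 min at room temperature.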

In assay [8] the target is Nuclear receptor subfamily 1 group I member 3 (Homo sapiens) (UniProt Q14994). Briefly: qHTS assay to identify small molecule antagonists of the constitutive androstane receptor (CAR) signaling pathway (AID 1224838).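 Further: HepG2 cells stably expressing hCAR with CYP2B6 luciferase reporter stimulated by CITCO; nearly all actives have a fitted effect of over 40% in size.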 The method, boiled down:
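Antagonist mode used CITCO at a final 50 nM to activate CAR in human hepatoma HepG2 cells carrying stable hCAR and a 2.2 kb CYP2B6 promoter-luciferase construct. Compounds were tested at 15 concentrations over 24 h, with luminescence as the end point.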

Assay [9] shares this target. Put plainly: qHTS assay to identify small molecule agonists of the constitutive androstane receptor (CAR) signaling pathway (AID 1224839). Further: nearly all actives have a fitted effect of over 15% in size. Further: potency means the concentration at half of the fitted maximal effect. On activation: series mostly up to about 92 µM. The method in brief:
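Stable hCAR/CYP2B6-2.2kb HepG2 line in DMEM with 10% FBS; compounds (15 concentrations) and 0.75 uM PK11195 final, 24 h at 37 C/5% CO2, then ONE-Glo luminescence after 30 min.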
On the % scale 0 is the no-effect control and ±100 the full control effect.

Sequence of Nuclear receptor subfamily 1 group I member 3 (Homo sapiens) (Q14994 whole entry, looked up): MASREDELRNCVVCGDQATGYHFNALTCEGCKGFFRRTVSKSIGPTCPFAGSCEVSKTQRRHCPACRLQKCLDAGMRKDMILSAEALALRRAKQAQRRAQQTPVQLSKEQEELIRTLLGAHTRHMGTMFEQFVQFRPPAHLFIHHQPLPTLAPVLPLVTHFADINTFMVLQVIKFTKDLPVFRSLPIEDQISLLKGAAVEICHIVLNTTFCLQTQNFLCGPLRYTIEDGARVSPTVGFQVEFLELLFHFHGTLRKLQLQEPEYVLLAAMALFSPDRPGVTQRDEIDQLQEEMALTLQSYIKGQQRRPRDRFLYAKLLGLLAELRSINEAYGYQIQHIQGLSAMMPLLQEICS
Sequence of Luciferin 4-monooxygenase (Photinus pyralis) (P08659 whole entry, looked up): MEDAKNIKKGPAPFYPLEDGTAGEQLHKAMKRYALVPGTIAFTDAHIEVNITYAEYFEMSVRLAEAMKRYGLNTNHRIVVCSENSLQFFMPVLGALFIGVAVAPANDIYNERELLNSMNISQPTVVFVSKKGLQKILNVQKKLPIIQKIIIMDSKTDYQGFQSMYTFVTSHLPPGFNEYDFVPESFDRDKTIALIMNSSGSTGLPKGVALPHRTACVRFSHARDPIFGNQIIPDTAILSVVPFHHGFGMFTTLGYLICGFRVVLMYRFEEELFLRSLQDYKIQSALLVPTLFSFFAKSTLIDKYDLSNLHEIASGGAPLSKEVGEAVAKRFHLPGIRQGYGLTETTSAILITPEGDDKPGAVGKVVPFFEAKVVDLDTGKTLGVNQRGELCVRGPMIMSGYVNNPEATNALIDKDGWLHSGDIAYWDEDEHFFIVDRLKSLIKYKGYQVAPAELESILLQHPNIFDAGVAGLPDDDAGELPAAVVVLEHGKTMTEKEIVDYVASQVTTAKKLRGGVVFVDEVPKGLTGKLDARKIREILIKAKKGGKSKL

`CC(C)(N)Cc1ccccc1Cl`: the Potency entry in [1], in [2], in assay [3], in assay [4], in [5] and in [6] was “inactive” each time. Besides, the Potency entry in assay [7] was “inactive”.
Consider `CC1NCCOC1c1ccccc1` (centres undefined), for which the Potency entry in assay [1], in assay [2], in assay [3], in assay [8], in assay [9] and in assay [5] was “inactive” throughout. The Potency entry in assay [6] and in assay [7] was “inactive” each time.
As for `CCCCOC(C)=O`, the Potency result in assay [1], in [2], in assay [3], in [4] and in assay [5] was “inactive” in each case.
On to `Clc1ccc(C(Cl)(Cl)Cl)cn1`, for which the Potency result in [1], in [2], in [3], in assay [4] and in [5] was “inactive” each time.
Regarding `OCC(Cl)CCl` (centres undefined), the Potency result in assay [1], in assay [2], in assay [3], in [4] and in assay [5] was “inactive” in each case.
Consider `O=C(O)CBr`, for which the Potency result in assay [1], in [2], in assay [3], in assay [4], in assay [5] and in assay [6] was “inactive” in each case. Also, the Potency result in assay [7] is “inactive”.
For the compound `O=C(Cl)c1ccccc1`, the Potency entry in [1], in assay [2], in assay [3], in assay [8], in assay [9] and in assay [5] was “inactive” each time. The Potency result in assay [6] and in assay [7] was “inactive” each time.
On to `CCCCCCCCSC(=O)Oc1cc(Cl)nnc1-c1ccccc1`, for which the Potency result in assay [1], in assay [2], in [3], in assay [4] and in [5] was “inactive” in each case.
For the compound `N#CC(Br)(Br)C(N)=O`, the Potency result in assay [1], in assay [2], in assay [3], in [4] and in assay [5] was “inactive” throughout.
In the case of `NCCOS(=O)(=O)O`, the Potency entry in [1], in assay [2], in assay [3], in assay [4] and in assay [5] was “inactive” in each case.
Consider `C=CC(=O)OCCN(C)C`, for which the Potency result in assay [1], in assay [2], in assay [3], in assay [4], in assay [5] and in [6] was “inactive” each time. Also, in [7], the Potency result is “inactive”.
For the compound `C=C(Cl)CCl`, the Potency result in [1], in [2], in [3], in assay [4] and in [5] was “inactive” throughout.
On to `CN=CNc1ccc(C)cc1C`, for which the Potency result in assay [1], in assay [2], in assay [3], in assay [4], in [5] and in [6] was “inactive” each time. Also, the Potency result in [7] is “inactive”.
Turning to `CCOC(=O)N(C)N=O`, the Potency entry in [1], in assay [2], in assay [3], in [4], in [5] and in [6] was “inactive” in each case. In addition, the Potency result in assay [7] is “inactive”.
`COc1ccc2c(C(=O)c3ccc(Cl)cc3)c(C)n(CC(=O)O)c2c1`: the Potency result in assay [1], in assay [2], in [3], in assay [4] and in assay [5] was “inactive” each time.
As for `COc1cccc([C@@]2(O)CCCC[C@@H]2CN(C)C)c1`, the Potency result in assay [1], in assay [2], in assay [3], in assay [4], in assay [5] and in [6] was “inactive” each time. Besides, the Potency result in assay [7] is “inactive”.
For `Oc1ccc2c3c1O[C@H]1[C@@H](O)C=C[C@H]4[C@@H](C2)NCC[C@@]341`, the Potency result in assay [1], in assay [2], in [3], in assay [4], in [5] and in [7] was “inactive” in each case.
Consider `C=C1CC[C@@]2(O)[C@H]3Cc4ccc(O)c5c4[C@@]2(CCN3CC2CC2)[C@H]1O5`, for which the Potency entry in [1], in assay [2], in assay [3], in [4], in assay [5] and in assay [6] was “inactive” in each case. Further, in assay [7], the Potency result is “inactive”.
Take `CC(C)NCC(O)c1ccc([N+](=O)[O-])cc1` (centres undefined): the Potency result in [1], in assay [2], in [3], in [8], in assay [9] and in [5] was “inactive” each time.
Consider `CCOP(=O)(CN(CCO)CCO)OCC`, for which the Potency result in assay [1], in assay [2], in assay [3], in assay [4] and in [5] was “inactive” in each case.
As for `O=[N+]([O-])CCO`, the Potency entry in [1], in [2], in assay [4], in assay [8], in assay [9] and in [5] was “inactive” throughout. Further, the Potency entry in [6] and in assay [7] was “inactive” in each case.
`O=P(O)(O)c1ccccc1`: the Potency entry in assay [1], in assay [2], in [4], in assay [8], in assay [9] and in assay [5] was “inactive” in each case.
On to `C=CCc1cc(OC)c2c(c1)OCO2`, for which the Potency result in assay [1], in [2], in assay [4], in [8], in assay [9] and in [5] was “inactive” in each case.
For `O=C/C=C/c1ccco1`, the Potency entry in assay [1], in assay [2], in [3], in [8] and in assay [5] was “inactive” throughout.
`C[N+]1(C)CCCCC1`: the Potency entry in [1], in assay [2], in [3], in assay [9] and in assay [5] was “inactive” each time.
On to `CC1N=C(N)OC1c1ccccc1` (centres undefined), for which the Potency result in [1], in [2], in assay [4], in assay [8], in assay [9] and in [5] was “inactive” in each case.
With `Cc1ccc(Cl)c(O)c1`, the Potency entry in assay [1], in assay [2], in [4], in assay [8], in assay [9] and in assay [5] was “inactive” throughout. In addition, the Potency result in assay [6] and in [7] was “inactive” throughout.
With `CN(CCO)CCO`, the Potency entry in assay [1], in [2], in [4], in assay [8], in assay [9] and in assay [5] was “inactive” in each case.
On to `O=C(O)C(Br)(Br)Br`, for which the Potency entry in assay [1], in [2], in assay [4], in [8], in assay [9] and in assay [5] was “inactive” each time. Besides, the Potency result in assay [6] and in assay [7] was “inactive” in each case.
Turning to `CC(=NC#N)N(C)Cc1ccc(Cl)nc1`, the Potency entry in [1], in assay [2], in [3] and in [5] was “inactive” each time.
For the compound `CCC(CC)(CNC(=O)CCCO)c1cccc(OC)c1`, the Potency entry in assay [1], in [2], in assay [4], in assay [8], in [9] and in assay [5] was “inactive” in each case. In addition, the Potency result in assay [6] and in [7] was “inactive” throughout.
On to `C[C@H](CN1CCOCC1)C(C(=O)N1CCCC1)(c1ccccc1)c1ccccc1`, for which the Potency result in assay [1], in assay [2], in assay [3], in assay [5] and in assay [7] was “inactive” throughout.
Consider `CCOC(=O)CC(SP(=S)(OC)OC)C(=O)OCC` (centres undefined), for which the Potency entry in [1], in [4], in assay [8] and in assay [5] was “inactive” throughout. The Potency in [2] was 35.6 µM (active) and 38.9 µM (active); in assay [9], 21.7 µM (active) and 26.6 µM (active).
As to `Cc1ccc2c(c1)C1CN(C)CCC1N2` (centres undefined), the viability change, negative = cytotoxic in [1] is 8.02% [at 19 µM]; in assay [5], 2.92% [at 19 µM]. In [2], the activity change, negative = inhibition was -0.519% [at 23.6 µM]. For the same compound, the activity change, negative = cytotoxicity in [4] was 1.97% [at 19 µM]. Further, the activity, negative = inhibition in assay [8] is 51% [at 19 µM]; in [6], -1.31% [at 19 µM]. Also, the figures for the activation in assay [9] and in assay [7] were 2.22% [at 19 µM] and -0.364% [at 19 µM], respectively.
With `O=C(NC(=O)c1c(F)cccc1F)Nc1cc(Cl)c(F)c(Cl)c1F`, the Potency entry in assay [1], in assay [2], in assay [4], in assay [8], in [9] and in assay [5] was “inactive” in each case.
As to `CN(C)CCN(C)C`, the Potency entry in assay [1], in assay [2], in assay [3], in assay [5], in assay [6] and in assay [7] was “inactive” in each case.
As to `CCOC(=O)C(Cl)Cc1cc(-n2nc(C)n(C(F)F)c2=O)c(F)cc1Cl` (centres undefined), the Potency entry in assay [1], in assay [2], in assay [3], in assay [8] and in [5] was “inactive” in each case.
Take `C=C(C)[C@H]1CN[C@H](C(=O)O)[C@H]1CC(=O)O`: the Potency result in assay [1], in [2], in [4], in assay [8], in assay [9] and in [5] was “inactive” throughout.
`CN(C)CCc1c[nH]c2cccc(OP(=O)(O)O)c12`: the Potency result in [1], in [2], in [3] and in assay [5] was “inactive” throughout.
In the case of `CN1C(=O)COc2c(C(=O)NC3CN4CCC3CC4)cc(Cl)cc21` (centres undefined), the Potency result in [1], in assay [2], in [4], in assay [8], in assay [9] and in [5] was “inactive” each time.
Consider `N#CN`, for which the Potency result in assay [1], in [2], in assay [4], in assay [8], in [9] and in assay [5] was “inactive” throughout.
With `CC(C)[C@]12CC(=O)[C@H](C)[C@H]1C2`, the Potency entry in assay [1], in [2], in assay [3] and in [5] was “inactive” in each case.

The values are drawn from PubChem BioAssay (Tox21).
